Measurements from paper PMC7819943, “Rice protein-binding microarrays: a tool to detect cis-acting elements near promoter regions in rice”.
Over roughly 35,000 sequences, “fluorescence intensity (a.u.)” has its median near 10,000; the highest 2% begin near 52,000. What follows is part of a selection rich in the highest values, with near analogues and random picks from the rest.

What follows are sequences tested against T1, OsWOX13 (Oryza sativa, UniProt Q5QMM3 1-267) (assay: protein-binding microarray (RPBM); PBS, 2% BSA, 51.3 ng/ul salmon testes DNA, 50 uM zinc acetate, 200 nM TF, 25 C, 1 h; high values mean tight binding). Conditions: protein: recombinant; tags: N-terminal polyhistidine and DsRed monomer fusion (pET32a); label: CyDye5-dUTP incorporated in the synthesized complementary strand; 3' TTTTT single-stranded linker to array surface; dsDNA, one strand shown.
T1 sequence: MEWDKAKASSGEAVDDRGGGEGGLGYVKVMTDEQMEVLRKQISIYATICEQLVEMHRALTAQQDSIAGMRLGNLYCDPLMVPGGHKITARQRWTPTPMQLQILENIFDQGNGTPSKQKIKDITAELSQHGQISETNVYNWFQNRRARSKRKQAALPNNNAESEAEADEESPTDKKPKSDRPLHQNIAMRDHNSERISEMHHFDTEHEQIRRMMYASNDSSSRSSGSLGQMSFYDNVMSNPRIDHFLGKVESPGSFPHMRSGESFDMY
How it was run: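 The binding signal is fluorescence intensity per array feature (arbitrary units). Readings came from an Axon 4000B scanner after a washed, 2% BSA-blocked, double-stranded custom Agilent array had been incubated for 1 h at 25 °C with 200 nM protein and 50 µM zinc acetate. The protein was a Ni–NTA-purified transcription factor fused N-terminally to polyhistidine and DsRed, expressed in E. coli BL21-CodonPlus.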

| Sequence | binding signal |
| --- | --- |
| GGATTAATAGATAGTCTGACTTTTCTGATAACTATTTAAGCGGAGTCACCTAGTGCAG | 28400 fluorescence intensity (a.u.) |
| GTTAGTAATGTTGATTAGTGCATGGCTTATTTGGTTGCACCGGAGTCACCTAGTGCAG | 15600 fluorescence intensity (a.u.) |
| ATTTAAATCATCATCTATAGTCAATCTAATAGCTCACTCACGGAGTCACCTAGTGCAG | 8910 fluorescence intensity (a.u.) |
| CACTATTAATTGTGCTTAGAGCAAGTTTAATAGTGTAGCCCGGAGTCACCTAGTGCAG | 9860 fluorescence intensity (a.u.) |
| ATTAATTAACAATAATAAGTGATTAATAATTAATTAATCGCGGAGTCACCTAGTGCAG | 44200 fluorescence intensity (a.u.) |
| AGTGATTATTTATTGGAGTACGATTGAGACCCTTGGTACGCGGAGTCACCTAGTGCAG | 33400 fluorescence intensity (a.u.) |
| GTAGTTAATTGTAAACACTGTACTAAGCAGTATACATTTTCGGAGTCACCTAGTGCAG | 20300 fluorescence intensity (a.u.) |
| TAATACTTAATTAATTATATGCTAAATGCTTCTTCGTTTTCGGAGTCACCTAGTGCAG | 27300 fluorescence intensity (a.u.) |
| GTCGATAAATTATTCGCGGCACAATTATTTGTGCCCCATTCGGAGTCACCTAGTGCAG | 5580 fluorescence intensity (a.u.) |
| AAATCAATTACTAGTGCGCGGTTTGTTGAGGAAAAGGCAACGGAGTCACCTAGTGCAG | 6960 fluorescence intensity (a.u.) |
| TTCCGATTATTATTTGTATTTATTAATTTAGGATTTCTCTCGGAGTCACCTAGTGCAG | 8170 fluorescence intensity (a.u.) |
| GTATGATTAATTGAGTTTTAATTATTATAAAATTTTAAAACGGAGTCACCTAGTGCAG | 22900 fluorescence intensity (a.u.) |
| GAAATTATTTGAAATTTTGACTGATTTTGAATGAATTTGACGGAGTCACCTAGTGCAG | 15200 fluorescence intensity (a.u.) |
| TGATTAATTAGCGAGAGTAATTAATTAATTATAGCCTGCGCGGAGTCACCTAGTGCAG | 61600 fluorescence intensity (a.u.) |
| ATTGATTTGATGAAACTAATTTAATATTATAAATATTATTCGGAGTCACCTAGTGCAG | 26000 fluorescence intensity (a.u.) |
| ATAATATATGATTAATTAAGTTTTAATTATTACAAACTTGCGGAGTCACCTAGTGCAG | 37000 fluorescence intensity (a.u.) |
| TGATAAATTTGATGTTTATATGTTAAATTATAGTAGTTTGCGGAGTCACCTAGTGCAG | 17600 fluorescence intensity (a.u.) |
| TTGCAAAACTGGCTTAATTGATTCCATATTTCCATTCCACCGGAGTCACCTAGTGCAG | 32200 fluorescence intensity (a.u.) |
| AATGTGTTAGCGTTTAATTTGCGATTGGATTTGTTTCAGGCGGAGTCACCTAGTGCAG | 3560 fluorescence intensity (a.u.) |
| CCCTCGCCTGGGCCGATCCCCATACATCCCGCGAGCGCGACGGAGTCACCTAGTGCAG | 3440 fluorescence intensity (a.u.) |
| GATGATAAATTAAGTCACAATAAATAAATAATAATAATATCGGAGTCACCTAGTGCAG | 5820 fluorescence intensity (a.u.) |
| TCGTAAAATTAATTGTAAATTGTAATATGATAACAAGGCCCGGAGTCACCTAGTGCAG | 33100 fluorescence intensity (a.u.) |
| AGATAATTCTTACTAGATGATTATTGTATATGCTGCTATCCGGAGTCACCTAGTGCAG | 9000 fluorescence intensity (a.u.) |
| TAGATAGATAGAAGATAATAGAAGATAGATAATAGAAGATCGGAGTCACCTAGTGCAG | 10200 fluorescence intensity (a.u.) |
| ACAGATTAATTAGGCTTAATATATTCATATCGCAGTTTACCGGAGTCACCTAGTGCAG | 50500 fluorescence intensity (a.u.) |
| GGGTGCTGAAATTGATATACGATCAATTGTTGTCGGTGATCGGAGTCACCTAGTGCAG | 14000 fluorescence intensity (a.u.) |
| CTGATTAGCATGCAGGATAGGAACTGATCTGTACTTGTCGCGGAGTCACCTAGTGCAG | 22300 fluorescence intensity (a.u.) |

| Sequence | binding signal |
| --- | --- |
| TTGATTGATCTTTGGTTGGATGGATGCTTGATGATGTGCTCGGAGTCACCTAGTGCAG | 31900 fluorescence intensity (a.u.) |
| CAATGGTAAATTTATCCAGTCCAAAGTGAAAATATATGGTCGGAGTCACCTAGTGCAG | 3960 fluorescence intensity (a.u.) |
| TTTCTGATTTACGTGGCTTGTGAGTAGGGCGCCTCCTCATCGGAGTCACCTAGTGCAG | 8000 fluorescence intensity (a.u.) |
| CGAAATTAATTAGCGAAATTAATTAACGCTTTACACAAGGCGGAGTCACCTAGTGCAG | 64900 fluorescence intensity (a.u.) |
| TTACTTAATTACTATAGATAATTAGTTGATTAGTGTTACTCGGAGTCACCTAGTGCAG | 45000 fluorescence intensity (a.u.) |
| AGCTATTAGTAGATTGGCTATAAATGAATTGGAGTTAGTACGGAGTCACCTAGTGCAG | 14900 fluorescence intensity (a.u.) |
| TCTAACTGTGGATAATATCTGACAGGAAATTTGATATCAACGGAGTCACCTAGTGCAG | 6210 fluorescence intensity (a.u.) |
| CCATATAATTATGCTTGTTATTATGTGACAAAGAGCGGGTCGGAGTCACCTAGTGCAG | 25400 fluorescence intensity (a.u.) |
| TGATTTCATGATTGATAGCTACATATCTTAGTTTCACACCCGGAGTCACCTAGTGCAG | 40200 fluorescence intensity (a.u.) |
| GGCTAATTTGGCGAGGTAATACGGTAGTATAGCACGGTTACGGAGTCACCTAGTGCAG | 10500 fluorescence intensity (a.u.) |
| CCATCACATCCGTTGGCCTAATTGATTTGTGAAGCATCAACGGAGTCACCTAGTGCAG | 4240 fluorescence intensity (a.u.) |
| TGCTAGATTAAATTTTAAAACTATATTGTTCCTTTCATATCGGAGTCACCTAGTGCAG | 12400 fluorescence intensity (a.u.) |
| TTTACAAACACGCAAATTAAAATTTTATTTATACAATTAACGGAGTCACCTAGTGCAG | 4180 fluorescence intensity (a.u.) |
| GTAATTGATTTTCTGGCGCGATTAAGAGCTTGGTATATAGCGGAGTCACCTAGTGCAG | 59200 fluorescence intensity (a.u.) |
| ATTGATTAGTAGTAATTAATTAGTTATAAACTACACGCGCCGGAGTCACCTAGTGCAG | 58700 fluorescence intensity (a.u.) |
| CTTAATGTATGTTGATTTGTCATCACATGTATGATTAGGGCGGAGTCACCTAGTGCAG | 56400 fluorescence intensity (a.u.) |
| AAAATCAAGATTGATGTGGTTTCACCCCAACACAAGAAAACGGAGTCACCTAGTGCAG | 8050 fluorescence intensity (a.u.) |
| GTCATTGATTGATCAAGGGATCAATGCAAAACAACGCATTCGGAGTCACCTAGTGCAG | 20300 fluorescence intensity (a.u.) |
| CCAAAATATATTAATTAGCTCAGGTATGTACCCGCCCAATCGGAGTCACCTAGTGCAG | 10700 fluorescence intensity (a.u.) |
| CTAATGACGAATTAATTAGAATTAATAGATTTATCTTGCACGGAGTCACCTAGTGCAG | 53300 fluorescence intensity (a.u.) |
| AAATTTATGTAATTATTATTTATTTTATTGTGACTTGATTCGGAGTCACCTAGTGCAG | 8590 fluorescence intensity (a.u.) |
| TGTTTGATTATGTTCAATCATTGCAAATCATGTCATCTGTCGGAGTCACCTAGTGCAG | 45900 fluorescence intensity (a.u.) |
| GCAATCAATCAATCAATCATATATCCATATCAAATTAAGCCGGAGTCACCTAGTGCAG | 61800 fluorescence intensity (a.u.) |
| CATCCAATCAGTTTAGACAAGGTAAAGTCTCATTTTCACACGGAGTCACCTAGTGCAG | 17800 fluorescence intensity (a.u.) |
| GCTAAATTCCTATCAAATTCAAGTTTAACACATTACTGCGCGGAGTCACCTAGTGCAG | 13100 fluorescence intensity (a.u.) |
| GTACCAATTTAATTTATGTATCAATAAGAACATATCATGTCGGAGTCACCTAGTGCAG | 22800 fluorescence intensity (a.u.) |
| GTTCGATTGAGATAGCTCTTAACATCAGTGACTTCTAGCCCGGAGTCACCTAGTGCAG | 3800 fluorescence intensity (a.u.) |
